# Source: PMC7862700, “An all-to-all approach to the identification of sequence-specific readers for epigenetic DNA modifications on cytosine”
# Assays:
# Assay in all cases: DAPPL (digital affinity profiling via proximity ligation, sequencing); 10 mM Tris-HCl pH 7.5, 50 mM NaCl, 1 mM DTT, 4% glycerol, room temperature, 30 min; GST-TFs on glutathione beads, 16-mer random dsDNA library, 0.1% formaldehyde crosslink after washing; high values mean tight binding
# FLI1 = biological target: T1, FLI1 (Homo sapiens, UniProt Q01543 1-452); conditions: protein: recombinant; tags: N-terminal GST; dsDNA, one strand shown
# T1 sequence: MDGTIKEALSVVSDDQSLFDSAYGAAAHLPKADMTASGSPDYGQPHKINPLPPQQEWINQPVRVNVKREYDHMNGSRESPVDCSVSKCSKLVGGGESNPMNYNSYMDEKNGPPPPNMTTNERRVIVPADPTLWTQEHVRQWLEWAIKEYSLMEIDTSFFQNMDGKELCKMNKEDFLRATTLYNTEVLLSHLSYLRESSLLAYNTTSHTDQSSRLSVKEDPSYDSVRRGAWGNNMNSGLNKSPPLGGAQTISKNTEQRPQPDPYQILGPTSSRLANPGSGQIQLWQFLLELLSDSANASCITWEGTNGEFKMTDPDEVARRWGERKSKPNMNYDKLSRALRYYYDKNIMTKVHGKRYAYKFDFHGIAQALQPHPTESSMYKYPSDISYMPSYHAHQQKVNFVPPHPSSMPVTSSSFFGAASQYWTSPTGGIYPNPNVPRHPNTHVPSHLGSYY
# Outline: (§1)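 Pools of DNA-barcoded human transcription factors, expressed in yeast as GST fusions on glutathione beads and combined with a tag-only sample, were incubated with 200 nmole of a 16-mer random double-stranded DNA library. Incubation took 30 min at room temperature in Tris/NaCl/DTT/glycerol buffer and was followed by washing, 0.1% formaldehyde crosslinking, proximity ligation (BsaI/T4 ligase, 1 h, 37 °C), PCR amplification and sequencing on an Illumina NextSeq500. Binding signal is the ratio of a hexamer's read frequency for a factor to its frequency for the tag-only sample.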
# ELK1 = biological target: T2, ELK1 (Homo sapiens, UniProt P19419 1-428); conditions: protein: recombinant; tags: N-terminal GST; dsDNA, one strand shown
# T2 sequence: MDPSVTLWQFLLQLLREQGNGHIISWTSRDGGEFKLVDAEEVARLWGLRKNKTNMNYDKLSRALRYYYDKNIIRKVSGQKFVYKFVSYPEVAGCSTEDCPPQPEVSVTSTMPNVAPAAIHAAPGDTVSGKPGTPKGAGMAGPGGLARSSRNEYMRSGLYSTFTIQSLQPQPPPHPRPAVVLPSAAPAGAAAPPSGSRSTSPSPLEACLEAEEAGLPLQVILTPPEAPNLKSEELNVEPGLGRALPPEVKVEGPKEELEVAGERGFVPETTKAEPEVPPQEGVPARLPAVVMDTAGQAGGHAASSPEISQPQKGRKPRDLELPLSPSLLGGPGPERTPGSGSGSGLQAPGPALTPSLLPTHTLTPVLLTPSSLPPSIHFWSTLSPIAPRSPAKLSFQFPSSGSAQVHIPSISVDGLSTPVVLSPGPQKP
# Outline: as §1
# GABPA = biological target: T3, GABPA (Homo sapiens, UniProt Q06546 1-454); conditions: protein: recombinant; tags: N-terminal GST; dsDNA, one strand shown
# T3 sequence: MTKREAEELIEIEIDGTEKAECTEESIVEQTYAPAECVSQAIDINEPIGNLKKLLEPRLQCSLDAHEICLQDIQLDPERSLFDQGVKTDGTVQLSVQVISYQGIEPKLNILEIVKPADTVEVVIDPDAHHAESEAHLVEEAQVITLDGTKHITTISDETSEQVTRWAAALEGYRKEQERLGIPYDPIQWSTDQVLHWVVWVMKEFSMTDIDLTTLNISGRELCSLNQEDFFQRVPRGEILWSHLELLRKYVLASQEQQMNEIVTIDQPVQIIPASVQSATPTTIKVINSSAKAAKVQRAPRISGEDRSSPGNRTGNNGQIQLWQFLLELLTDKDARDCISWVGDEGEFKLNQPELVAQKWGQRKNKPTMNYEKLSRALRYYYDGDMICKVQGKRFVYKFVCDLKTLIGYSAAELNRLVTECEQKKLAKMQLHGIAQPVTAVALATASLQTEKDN
# Outline: as §1
# ERG = biological target: T4, ERG (Homo sapiens, UniProt P11308 1-479); conditions: protein: recombinant; tags: N-terminal GST; dsDNA, one strand shown
# T4 sequence: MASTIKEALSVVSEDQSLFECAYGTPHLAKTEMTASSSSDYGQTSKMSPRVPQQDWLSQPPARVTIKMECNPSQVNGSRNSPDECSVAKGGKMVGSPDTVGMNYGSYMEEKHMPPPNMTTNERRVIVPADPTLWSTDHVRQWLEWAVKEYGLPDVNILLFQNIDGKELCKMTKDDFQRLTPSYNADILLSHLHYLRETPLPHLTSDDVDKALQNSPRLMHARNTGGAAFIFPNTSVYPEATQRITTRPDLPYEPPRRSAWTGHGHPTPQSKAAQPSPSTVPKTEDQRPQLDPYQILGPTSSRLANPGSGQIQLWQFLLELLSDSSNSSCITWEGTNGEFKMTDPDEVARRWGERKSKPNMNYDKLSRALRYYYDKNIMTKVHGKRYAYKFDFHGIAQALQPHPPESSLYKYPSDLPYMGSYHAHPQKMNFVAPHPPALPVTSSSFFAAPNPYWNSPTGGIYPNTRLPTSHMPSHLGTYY
# Outline: as §1
# ELF1 = ELF1 (Homo sapiens, UniProt P32519 1-619); conditions: protein: recombinant; tags: N-terminal GST; dsDNA, one strand shown
# Chain of ELF1 (P32519 whole entry): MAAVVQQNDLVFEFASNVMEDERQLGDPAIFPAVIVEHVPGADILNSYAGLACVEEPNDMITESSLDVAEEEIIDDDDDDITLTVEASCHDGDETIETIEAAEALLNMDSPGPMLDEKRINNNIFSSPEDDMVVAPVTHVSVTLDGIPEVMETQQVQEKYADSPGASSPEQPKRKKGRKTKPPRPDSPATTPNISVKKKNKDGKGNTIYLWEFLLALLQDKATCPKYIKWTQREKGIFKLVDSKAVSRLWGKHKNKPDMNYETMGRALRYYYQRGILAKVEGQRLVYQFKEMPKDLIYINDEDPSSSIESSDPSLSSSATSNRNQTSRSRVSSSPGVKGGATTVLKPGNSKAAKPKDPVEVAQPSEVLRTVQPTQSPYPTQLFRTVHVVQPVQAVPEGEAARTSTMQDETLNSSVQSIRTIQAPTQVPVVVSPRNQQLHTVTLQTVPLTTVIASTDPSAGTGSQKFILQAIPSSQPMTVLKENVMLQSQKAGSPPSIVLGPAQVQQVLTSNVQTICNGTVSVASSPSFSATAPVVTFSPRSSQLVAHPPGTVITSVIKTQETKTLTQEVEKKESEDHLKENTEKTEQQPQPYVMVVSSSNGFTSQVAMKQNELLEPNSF
# Outline: as §1
# EHF = biological target: T5, EHF (Homo sapiens, UniProt Q9NZC4 1-300); conditions: protein: recombinant; tags: N-terminal GST; dsDNA, one strand shown
# T5 sequence: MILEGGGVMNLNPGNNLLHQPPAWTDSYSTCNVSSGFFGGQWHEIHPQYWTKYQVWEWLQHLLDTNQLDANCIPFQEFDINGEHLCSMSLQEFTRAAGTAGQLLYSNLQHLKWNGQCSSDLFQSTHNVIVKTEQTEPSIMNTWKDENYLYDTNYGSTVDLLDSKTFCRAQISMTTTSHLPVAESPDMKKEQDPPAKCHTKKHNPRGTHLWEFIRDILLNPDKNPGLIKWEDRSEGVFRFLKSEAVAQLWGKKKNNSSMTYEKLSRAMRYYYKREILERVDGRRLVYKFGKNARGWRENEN
# Outline: as §1
# SPI1 = SPI1 (Homo sapiens, UniProt P17947 1-270); conditions: protein: recombinant; tags: N-terminal GST; dsDNA, one strand shown
# Outline: as §1
# SPIB = SPIB (Homo sapiens, UniProt Q01892 1-262); conditions: protein: recombinant; tags: N-terminal GST; dsDNA, one strand shown
# Chain of SPIB (Q01892 whole entry): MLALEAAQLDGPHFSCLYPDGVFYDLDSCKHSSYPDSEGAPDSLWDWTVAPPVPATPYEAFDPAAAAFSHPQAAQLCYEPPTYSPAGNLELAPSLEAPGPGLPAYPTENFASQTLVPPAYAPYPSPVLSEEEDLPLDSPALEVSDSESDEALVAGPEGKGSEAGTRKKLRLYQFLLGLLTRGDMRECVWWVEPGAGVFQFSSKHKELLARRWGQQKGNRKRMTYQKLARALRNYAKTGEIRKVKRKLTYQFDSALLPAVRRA
# Outline: as §1
# ELK3 = biological target: T6, ELK3 (Homo sapiens, UniProt P41970 1-407); conditions: protein: recombinant; tags: N-terminal GST; dsDNA, one strand shown
# T6 sequence: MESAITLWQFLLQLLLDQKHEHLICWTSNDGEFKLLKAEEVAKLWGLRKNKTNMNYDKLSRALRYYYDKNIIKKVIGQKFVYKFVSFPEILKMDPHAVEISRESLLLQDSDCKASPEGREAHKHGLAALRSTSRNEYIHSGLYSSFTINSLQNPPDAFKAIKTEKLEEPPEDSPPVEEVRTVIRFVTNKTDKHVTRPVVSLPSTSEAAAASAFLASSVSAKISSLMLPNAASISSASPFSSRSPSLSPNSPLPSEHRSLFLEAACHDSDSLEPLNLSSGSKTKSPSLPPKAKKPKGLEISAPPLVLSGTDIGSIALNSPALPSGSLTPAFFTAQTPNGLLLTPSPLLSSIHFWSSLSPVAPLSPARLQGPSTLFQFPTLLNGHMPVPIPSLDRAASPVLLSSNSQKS
# Outline: as §1
# FEV = biological target: T7, FEV (Homo sapiens, UniProt Q99581 1-238); conditions: protein: recombinant; tags: N-terminal GST; dsDNA, one strand shown
# T7 sequence: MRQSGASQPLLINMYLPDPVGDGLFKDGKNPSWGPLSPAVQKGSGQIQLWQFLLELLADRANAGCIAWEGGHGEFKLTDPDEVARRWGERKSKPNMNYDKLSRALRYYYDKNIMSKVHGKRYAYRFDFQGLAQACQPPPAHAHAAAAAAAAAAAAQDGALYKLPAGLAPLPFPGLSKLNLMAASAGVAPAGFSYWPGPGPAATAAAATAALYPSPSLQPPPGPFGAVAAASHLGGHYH
# Outline: as §1
# ETV5 = ETV5 (Homo sapiens, UniProt P41161 1-510); conditions: protein: recombinant; tags: N-terminal GST; dsDNA, one strand shown
# Chain of ETV5 (P41161 whole entry): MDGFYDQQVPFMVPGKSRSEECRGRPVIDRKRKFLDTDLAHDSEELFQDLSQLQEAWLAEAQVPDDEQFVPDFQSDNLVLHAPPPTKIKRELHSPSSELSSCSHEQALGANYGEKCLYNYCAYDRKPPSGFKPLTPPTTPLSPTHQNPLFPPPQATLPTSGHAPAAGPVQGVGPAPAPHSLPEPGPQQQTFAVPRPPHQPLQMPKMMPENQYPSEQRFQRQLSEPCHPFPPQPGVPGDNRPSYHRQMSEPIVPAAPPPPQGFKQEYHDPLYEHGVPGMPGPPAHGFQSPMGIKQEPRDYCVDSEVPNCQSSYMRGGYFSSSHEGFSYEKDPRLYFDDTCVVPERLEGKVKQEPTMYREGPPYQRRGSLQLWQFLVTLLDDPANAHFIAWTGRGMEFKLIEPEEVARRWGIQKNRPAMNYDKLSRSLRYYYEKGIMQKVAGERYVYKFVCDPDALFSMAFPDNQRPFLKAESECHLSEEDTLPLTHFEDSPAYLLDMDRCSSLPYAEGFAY
# Outline: as §1
# HSF1 = HSF1 (Homo sapiens, UniProt Q00613 1-529); conditions: protein: recombinant; tags: N-terminal GST; chain copies: 3; dsDNA, one strand shown
# Chain of HSF1 (Q00613 whole entry): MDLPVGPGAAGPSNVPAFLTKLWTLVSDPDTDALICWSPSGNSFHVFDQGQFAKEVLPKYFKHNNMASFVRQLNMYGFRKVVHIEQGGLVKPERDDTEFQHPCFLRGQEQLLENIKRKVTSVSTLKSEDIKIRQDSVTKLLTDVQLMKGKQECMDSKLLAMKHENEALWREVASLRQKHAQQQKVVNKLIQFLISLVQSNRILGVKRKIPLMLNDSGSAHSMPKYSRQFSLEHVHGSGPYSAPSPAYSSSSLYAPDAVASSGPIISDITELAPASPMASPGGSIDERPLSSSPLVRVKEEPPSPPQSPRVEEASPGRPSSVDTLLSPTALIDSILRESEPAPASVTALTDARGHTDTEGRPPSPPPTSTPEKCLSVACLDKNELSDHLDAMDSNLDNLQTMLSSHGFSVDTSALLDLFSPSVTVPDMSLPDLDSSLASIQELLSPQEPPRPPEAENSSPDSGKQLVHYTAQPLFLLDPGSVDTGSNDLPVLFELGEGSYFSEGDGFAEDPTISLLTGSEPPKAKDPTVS
# Outline: as §1
# SPIC = biological target: T8, SPIC (Homo sapiens, UniProt Q8N5J4 1-248); conditions: protein: recombinant; tags: N-terminal GST; dsDNA, one strand shown
# T8 sequence: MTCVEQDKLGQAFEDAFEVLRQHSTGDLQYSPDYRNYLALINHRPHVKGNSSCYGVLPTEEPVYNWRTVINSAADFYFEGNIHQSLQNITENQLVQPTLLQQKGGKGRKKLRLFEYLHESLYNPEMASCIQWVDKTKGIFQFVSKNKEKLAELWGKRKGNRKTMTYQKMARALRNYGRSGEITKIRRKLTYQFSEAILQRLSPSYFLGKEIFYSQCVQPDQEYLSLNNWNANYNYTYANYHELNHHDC
# Outline: as §1
# ELF4 = ELF4 (Homo sapiens, UniProt Q99607 1-663); conditions: protein: recombinant; tags: N-terminal GST; dsDNA, one strand shown
# Chain of ELF4 (Q99607 whole entry): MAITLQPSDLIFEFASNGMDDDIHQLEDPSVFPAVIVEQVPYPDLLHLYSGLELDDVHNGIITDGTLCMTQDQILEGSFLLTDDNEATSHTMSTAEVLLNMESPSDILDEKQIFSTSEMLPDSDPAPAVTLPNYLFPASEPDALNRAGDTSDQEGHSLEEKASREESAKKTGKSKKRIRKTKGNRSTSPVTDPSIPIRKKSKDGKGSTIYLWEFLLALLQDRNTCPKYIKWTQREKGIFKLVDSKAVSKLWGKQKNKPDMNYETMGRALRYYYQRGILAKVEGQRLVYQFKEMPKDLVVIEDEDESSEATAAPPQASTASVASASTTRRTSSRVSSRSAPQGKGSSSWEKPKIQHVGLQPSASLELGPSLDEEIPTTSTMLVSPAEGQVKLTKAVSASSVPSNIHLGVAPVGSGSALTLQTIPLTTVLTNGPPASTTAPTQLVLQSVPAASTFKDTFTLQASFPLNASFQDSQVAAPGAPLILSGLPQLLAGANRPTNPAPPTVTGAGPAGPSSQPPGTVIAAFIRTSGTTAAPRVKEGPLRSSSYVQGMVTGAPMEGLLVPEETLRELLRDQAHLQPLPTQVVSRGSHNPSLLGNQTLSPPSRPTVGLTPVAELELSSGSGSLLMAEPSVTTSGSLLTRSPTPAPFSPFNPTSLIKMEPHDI
# Outline: as §1
# ELK4 = biological target: T9, ELK4 (Homo sapiens, UniProt P28324-2 1-405); conditions: protein: recombinant; tags: N-terminal GST; dsDNA, one strand shown
# T9 sequence: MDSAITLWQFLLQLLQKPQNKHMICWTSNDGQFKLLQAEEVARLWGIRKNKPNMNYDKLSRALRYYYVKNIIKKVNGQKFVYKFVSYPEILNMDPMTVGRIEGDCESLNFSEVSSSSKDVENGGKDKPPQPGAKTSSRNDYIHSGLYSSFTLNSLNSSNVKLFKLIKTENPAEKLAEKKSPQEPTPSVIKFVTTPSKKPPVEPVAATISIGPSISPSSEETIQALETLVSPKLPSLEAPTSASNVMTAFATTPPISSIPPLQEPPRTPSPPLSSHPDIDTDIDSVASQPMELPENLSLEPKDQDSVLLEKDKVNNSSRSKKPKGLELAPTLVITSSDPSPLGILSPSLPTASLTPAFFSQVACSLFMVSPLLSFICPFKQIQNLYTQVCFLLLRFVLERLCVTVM
# Outline: as §1
# ETV2 = biological target: T10, ETV2 (Homo sapiens, UniProt O00321 1-342); conditions: protein: recombinant; tags: N-terminal GST; dsDNA, one strand shown
# T10 sequence: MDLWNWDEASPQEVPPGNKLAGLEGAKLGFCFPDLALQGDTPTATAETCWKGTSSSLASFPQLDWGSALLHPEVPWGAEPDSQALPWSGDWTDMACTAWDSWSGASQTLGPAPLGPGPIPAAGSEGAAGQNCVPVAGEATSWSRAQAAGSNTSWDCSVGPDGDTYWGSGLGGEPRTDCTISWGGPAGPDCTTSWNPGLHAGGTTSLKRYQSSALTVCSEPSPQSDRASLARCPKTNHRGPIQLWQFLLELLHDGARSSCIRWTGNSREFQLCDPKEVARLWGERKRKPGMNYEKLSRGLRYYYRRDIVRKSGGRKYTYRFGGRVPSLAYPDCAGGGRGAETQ
# Outline: as §1
# ELF3 = biological target: T11, ELF3 (Homo sapiens, UniProt P78545 1-371); conditions: protein: recombinant; tags: N-terminal GST; dsDNA, one strand shown
# T11 sequence: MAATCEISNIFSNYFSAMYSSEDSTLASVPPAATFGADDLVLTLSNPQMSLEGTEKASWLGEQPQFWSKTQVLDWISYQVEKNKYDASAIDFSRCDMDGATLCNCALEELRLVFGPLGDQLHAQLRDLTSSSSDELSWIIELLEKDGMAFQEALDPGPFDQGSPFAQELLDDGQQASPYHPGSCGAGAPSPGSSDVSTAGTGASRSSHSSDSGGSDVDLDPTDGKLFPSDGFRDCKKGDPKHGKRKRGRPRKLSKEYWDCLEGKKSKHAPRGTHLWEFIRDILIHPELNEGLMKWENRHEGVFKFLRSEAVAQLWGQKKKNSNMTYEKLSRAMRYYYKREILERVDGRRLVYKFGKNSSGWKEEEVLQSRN
# Outline: as §1
# CRX = CRX (Homo sapiens, UniProt O43186 1-299); conditions: protein: recombinant; tags: N-terminal GST; dsDNA, one strand shown
# Chain of CRX (O43186 whole entry): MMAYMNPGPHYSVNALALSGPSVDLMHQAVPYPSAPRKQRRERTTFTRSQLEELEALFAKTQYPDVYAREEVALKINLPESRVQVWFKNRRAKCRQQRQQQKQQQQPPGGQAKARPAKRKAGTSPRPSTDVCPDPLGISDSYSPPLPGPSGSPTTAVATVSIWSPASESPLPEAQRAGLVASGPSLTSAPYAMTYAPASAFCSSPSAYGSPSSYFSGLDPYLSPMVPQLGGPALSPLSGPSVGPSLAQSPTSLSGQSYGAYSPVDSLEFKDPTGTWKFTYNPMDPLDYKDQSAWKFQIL
# Outline: as §1
# ETV1 = ETV1 (Homo sapiens, UniProt P50549 1-477); conditions: protein: recombinant; tags: N-terminal GST; dsDNA, one strand shown
# Chain of ETV1 (P50549 whole entry): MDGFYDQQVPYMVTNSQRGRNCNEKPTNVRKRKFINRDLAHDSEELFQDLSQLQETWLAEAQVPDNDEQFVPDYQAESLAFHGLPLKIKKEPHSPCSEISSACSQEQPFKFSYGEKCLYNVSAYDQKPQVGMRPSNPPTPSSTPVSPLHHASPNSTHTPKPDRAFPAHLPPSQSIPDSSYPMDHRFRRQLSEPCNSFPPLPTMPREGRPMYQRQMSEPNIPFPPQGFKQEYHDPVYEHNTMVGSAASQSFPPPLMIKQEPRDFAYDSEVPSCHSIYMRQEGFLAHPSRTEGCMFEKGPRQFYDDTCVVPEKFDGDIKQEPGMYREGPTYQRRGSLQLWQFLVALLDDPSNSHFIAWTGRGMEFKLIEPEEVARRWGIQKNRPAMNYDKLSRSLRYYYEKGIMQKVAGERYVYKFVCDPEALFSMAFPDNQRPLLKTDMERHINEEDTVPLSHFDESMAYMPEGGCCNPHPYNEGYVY
# Outline: as §1
sequence,measurement,setting,value
TAAATT,binding signal,FLI1,"1.26 fold enrichment (6-mer frequency, TF over GST control)"
same,binding signal,ELK1,"1.22 fold enrichment (6-mer frequency, TF over GST control)"
same,binding signal,GABPA,"1.2 fold enrichment (6-mer frequency, TF over GST control)"
same,binding signal,ERG,"1.22 fold enrichment (6-mer frequency, TF over GST control)"
same,binding signal,ELF1,"1.27 fold enrichment (6-mer frequency, TF over GST control)"
same,binding signal,EHF,"1.32 fold enrichment (6-mer frequency, TF over GST control)"
same,binding signal,SPI1,"1.22 fold enrichment (6-mer frequency, TF over GST control)"
same,binding signal,SPIB,"1.3 fold enrichment (6-mer frequency, TF over GST control)"
same,binding signal,ELK3,"1.31 fold enrichment (6-mer frequency, TF over GST control)"
same,binding signal,FEV,"1.25 fold enrichment (6-mer frequency, TF over GST control)"
same,binding signal,ETV5,"1.26 fold enrichment (6-mer frequency, TF over GST control)"
same,binding signal,HSF1,"1.51 fold enrichment (6-mer frequency, TF over GST control)"
same,binding signal,SPIC,"1.25 fold enrichment (6-mer frequency, TF over GST control)"
same,binding signal,ELF4,"1.17 fold enrichment (6-mer frequency, TF over GST control)"
same,binding signal,ELK4,"1.31 fold enrichment (6-mer frequency, TF over GST control)"
same,binding signal,ETV2,"1.34 fold enrichment (6-mer frequency, TF over GST control)"
same,binding signal,ELF3,"1.32 fold enrichment (6-mer frequency, TF over GST control)"
same,binding signal,CRX,"1.76 fold enrichment (6-mer frequency, TF over GST control)"
same,binding signal,ETV1,"1.17 fold enrichment (6-mer frequency, TF over GST control)"
